This is one part of a sample in which hits are shown more often than they occur.
ST2 IL33 inh: IL1RL1 inhibition; Q01638; AlphaLISA ST2-Fc/biotin-IL-33 interaction, 1 h; 2.3% of 78,000 active; inhibition, % for hits at 17 µM; in the data active = inhibition above about 30%
Target sequence (Q01638 whole entry, looked up): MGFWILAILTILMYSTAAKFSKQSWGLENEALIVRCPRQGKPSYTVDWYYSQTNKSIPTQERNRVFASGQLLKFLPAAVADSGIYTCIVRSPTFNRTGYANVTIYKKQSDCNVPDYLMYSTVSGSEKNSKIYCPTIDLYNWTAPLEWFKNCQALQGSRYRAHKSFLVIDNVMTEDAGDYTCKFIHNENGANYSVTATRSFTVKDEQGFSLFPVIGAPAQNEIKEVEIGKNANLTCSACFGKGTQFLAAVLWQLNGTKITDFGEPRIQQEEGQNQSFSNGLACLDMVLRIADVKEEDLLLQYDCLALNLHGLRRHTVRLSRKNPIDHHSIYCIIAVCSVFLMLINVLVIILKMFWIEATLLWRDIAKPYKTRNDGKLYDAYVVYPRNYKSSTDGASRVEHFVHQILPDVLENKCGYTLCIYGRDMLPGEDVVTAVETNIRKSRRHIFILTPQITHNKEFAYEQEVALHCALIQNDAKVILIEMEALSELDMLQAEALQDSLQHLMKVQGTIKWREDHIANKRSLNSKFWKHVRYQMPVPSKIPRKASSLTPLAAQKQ
* marks the source's active call; other numbers are inactive results; i = inactive.

SMILES	ST2 IL33 inh
CCN1CCN(Cc2ccc(OC)c(C)c2)CC1	i
O=S(=O)(NC[C@H]1C[C@@H]2CCN1C[C@@H]2CN1CCN(c2ccccc2)CC1)c1ccccc1	i
c1ccc(C23CC4CN(CCN(C4)C2)C3)cc1	i
COc1ccc(CN2CCN(Cc3ccccc3)CC2)c(C)c1C	34%*
COc1ccccc1N1CCN(C[C@H]2CN3CC[C@H]2C[C@@H]3CNS(C)(=O)=O)CC1	i
Fc1ccc(CN2CCN(c3ccccc3Cl)CC2)cc1	i
O=c1cc(-c2ccccc2)oc2c1ccc1occc12	i
CN1CCC(N2C[C@@H]3C[C@H](C2)c2ccc(-c4cc5ccccc5s4)c(=O)n2C3)CC1	i
CCN1C(=O)NC(=O)/C(=C\c2cn(CC(=O)N3CCCC3)c3ccccc23)C1=O	i
Nc1nc(CNC2CCC3(CCNCC3)CC2)cs1	i
COc1ccc(S(=O)(=O)N2C[C@@H]3C[C@H](C2)c2ccc(NC(=O)CN(C)C)c(=O)n2C3)cc1	i
Cc1ccc(S(=O)(=O)NC[C@H]2C[C@@H]3CCN2C[C@@H]3CN2CCN(c3ccccc3)CC2)cc1	33%*
O=S1(=O)N(Cc2cccc(F)c2)CCCN1Cc1cccc(F)c1	i
COc1cc(/C=C/[N+](=O)[O-])c(OC)cc1C	42%*
COc1cc2c(cc1O)C1(C)CCC(O)C(C)(C)C1CC2=O (stereo not given)	37%*
O=C(C1CCCCC1)N1C[C@@H]2C[C@H](C1)c1c(-c3cc4ccccc4s3)ccc(=O)n1C2	i
O=C1NC(=O)C2(C(=O)N1)C(c1cccs1)NC(=O)NC2c1cccs1 (stereo not given)	i
COc1ccc(-c2cc([C@H]3CN4CC[C@H]3C[C@@H]4CNC(=S)Nc3ccccc3)n(C)n2)cc1	i
CC[C@H]1CN2CC[C@H]1C[C@@H]2CNC(=S)NC1CCCCC1	i
COc1ccccc1N1CCN(C[C@H]2CN3CC[C@H]2C[C@@H]3CNC(=O)Nc2cccc(F)c2)CC1	i
COc1ccc(CN2CCN(CCO)CC2)cc1C	i
CC[C@H]1CN2CC[C@H]1C[C@@H]2CNC(=S)Nc1ccc(F)cc1	i
COc1ccccc1N1CCN(Cc2ccc(Cl)cc2)CC1	i
COc1ccc(N2CCN(Cc3ccc(OC)c(C)c3)CC2)cc1	36%*
Cn1nc(-c2cccs2)cc1[C@H]1CN2CC[C@H]1C[C@@H]2CNC(=O)Nc1cccc(C#N)c1	35%*
SMILES	ST2 IL33 inh
O=c1c2ccccc2nc(/C=C/c2ccc(F)cc2)n1-c1ccccc1	i
COc1ccc(S(=O)(=O)NC[C@H]2C[C@@H]3CCN2C[C@@H]3CN2CCN(c3ccc(F)cc3)CC2)cc1	i
Cc1cc(C=O)c(C)n1C1CCCCC1	30%*
C#C[C@H]1CN2CC[C@H]1C[C@@H]2CNC(=S)Nc1cc(OC)cc(OC)c1	i
CCSc1nc(CC(=O)N2CCN3CCNC(=O)C3C2)cs1 (stereo not given)	i
CC(C)c1noc(CN2CCC3(CC2)C(=O)N(C)c2ccccc23)n1	i
CCOC(=O)c1nc2ccccc2c(=O)n1-c1ccc(Br)c(C)c1	i
COc1ccccc1NC(=O)N1C[C@@H]2C[C@H](C1)c1ccc(-c3ccc(Cl)cc3)c(=O)n1C2	i
CN1C(=O)C(=Cc2cn(C)c3ccccc23)C(=O)N(C)C1=O	i
Fc1cnccc1CN1CCC2(CCNCC2)C1	i
CCc1ccc(CN2CCN(c3ccccc3OC)CC2)cc1	97%*
CN1C(=O)C2(CCN(Cc3nc(-c4ccco4)no3)CC2)c2ccccc21	i
Fc1ccc(CN2CCN(c3ccccc3)CC2)c(F)c1	i
CCOC(=O)c1nc2ccccc2c(=O)n1-c1cc(Cl)c(OC)cc1OC	i
C[Se]C[C@H](N)C(=O)O	i
Cc1ccc(Cl)cc1N(C)C(=O)C1c2ccccc2C(=O)N2CCCCC12 (stereo not given)	i
N/C(=N/[N+](=O)[O-])Nc1ccc(NC(=O)c2ccc([N+](=O)[O-])cc2)cc1	i
Cc1ccccc1N1CCN(Cc2ccc(Cl)cc2)CC1	i
O=C(O)c1cccc2c1NC(C(=O)O)C1CC(Sc3ccccc3[N+](=O)[O-])C(Cl)C21 (stereo not given)	96%*
COCC(=O)NC[C@H]1C[C@@H]2CCN1C[C@@H]2CN1CCN(c2ccccc2)CC1	i
COc1ccc(OC)c(S(=O)(=O)NC[C@H]2C[C@@H]3CCN2C[C@@H]3c2cc(C3CCCCC3)nn2C)c1	i
Nc1cc2nc3ccccc3nc2cc1O	56%*
S=C(NC[C@H]1C[C@@H]2CCN1C[C@@H]2CN1CCCC1)Nc1ccc(-n2cccn2)cc1	i
O=C(c1ccco1)N1C[C@@H]2C[C@H](C1)c1ccc(-c3cccc(C(F)(F)F)c3)c(=O)n1C2	i
O=C(Nc1ccc2n(c1=O)C[C@H]1C[C@@H]2CN(C(=O)NC2CCCCC2)C1)c1cnccn1	i
COc1ccccc1N1CCN(Cc2cccc(Cl)c2)CC1	i
Cc1ccccc1CN1CCN(c2ccc([N+](=O)[O-])cc2)CC1	36%*
Cc1c(C(=O)N2CC[C@@H]3CC[C@H](C2)N3C)cnn1-c1ccccn1	i
Fc1ccccc1N1CCN(Cc2ccc(Cl)cc2)CC1	i
Fc1ccc(CN2CCN(c3ccccc3)CC2)cc1	i
